PREPL inh – PREPL enzyme inhibitors, primary screen, biochemical, fluorescence polarization; Prolyl endopeptidase-like (Homo sapiens), Q4J6C6; recombinant PREPL, fluorescence polarization activity-based probe; inhibition, % at 5.96 µM; hit rate 0.68% among 320,000; AID 2751, 2010; in the data active = inhibition above about 43%;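 note: 0% = enzyme with DMSO and 100% = wells lacking enzyme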
UBC13 polyUb – UBC13 polyubiquitin chain formation inhibitors, primary screen, biochemical, TR-FRET, uHTS; inhibition, % at 20 µM; hit rate 0.47% among 330,000; AID 485273, 2010; in the data active = inhibition above about 45%, passing the limit was not always enough
Target sequence (P61088 whole entry, looked up): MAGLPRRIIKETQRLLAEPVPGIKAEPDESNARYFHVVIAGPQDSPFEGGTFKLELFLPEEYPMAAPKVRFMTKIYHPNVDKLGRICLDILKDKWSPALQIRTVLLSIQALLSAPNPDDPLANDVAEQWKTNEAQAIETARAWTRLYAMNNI
RAD54 inh – inhibitors of human RAD54 branch migration, primary screen, biochemical, fluorescence, single point. DNA repair and recombination protein RAD54-like (Homo sapiens), Q92698. RAD54 Holliday junction branch migration, FAM/BHQ fluorescence. inhibition, % at 10.4 µM. hit rate 0.14% among 360,000. AID 602329, 2012;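 active = mean normalized replicate activity at least 40 and at least half of replicates scoring 40 or more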;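 note: 0% = median of neutral control wells and 100% = median of positive control wells; inhibitors cause a drop in the FAM fluorescence signal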
RAD52 inh – RAD52 DNA annealing inhibitors, primary screen, biochemical, FRET, single point, set 2; recombinant RAD52 DNA annealing, FRET fluorescence; AID 651710, 2012; hit rate 0.46% among 360,000; inhibition, % at 18.7 µM;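 active = every replicate showing at least 50% inhibition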
MIN6 prolif – inducers of MIN6 beta-cell proliferation, primary screen, ATP luminescence, uHTS; MIN6 cells proliferation, ATPlite luminescence, 48 h; cells starved in 0.2% serum; 100% = growth in 10% serum; proliferation, % at 10 µM; hit rate 0.29% among 330,000; AID 2380, 2010;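 active = compounds whose signal lies at least 3.5 SD above the mean of all wells on their plate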;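 note: 0% = DMSO-treated cells in low-serum medium and 100% = 10% serum control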
DNA FID counter – compounds displacing fluorescent DNA intercalator, primary screen, artefact control for HCV NS3 helicase inhibitor project, biochemical, FID fluorescence; inhibition, % at 7.9 µM; hit rate 0.17% among 290,000; AID 1845, 2009; DNA fluorescent intercalator displacement; in the data active = inhibition above about 37%;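 note: 0% = vehicle and 100% = reference compound; higher means more ethidium bromide displaced from hairpin DNA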
Casp3 counter – CASP3 inhibitor validation, counterassay for project on UBE2N polyubiquitination blockers, biochemical, one dose; shares compounds with UBC13 polyUb; Recombinant caspase-3, Caspase-Glo 3/7 luminescence, 60 min; inhibition, % at 20 µM; hit rate 4% among 1,400;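 active = mean inhibition across replicates above about 26%, limit read from the data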;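 note: plate controls were DMSO with caspase-3 for no effect and DMSO wells lacking enzyme for full effect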
Target sequence (P42574 whole entry, looked up): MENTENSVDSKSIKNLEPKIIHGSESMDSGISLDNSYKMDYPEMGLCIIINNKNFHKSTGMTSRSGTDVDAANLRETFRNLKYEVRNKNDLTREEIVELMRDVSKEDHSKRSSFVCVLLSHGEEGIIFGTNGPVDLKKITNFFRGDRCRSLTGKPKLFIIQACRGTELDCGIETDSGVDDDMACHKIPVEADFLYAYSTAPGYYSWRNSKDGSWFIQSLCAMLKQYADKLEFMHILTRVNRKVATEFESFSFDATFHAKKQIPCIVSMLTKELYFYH
UBC13 conf – UBC13 polyubiquitination inhibitors, single-point retest, confirmation, biochemical, TR-FRET, single concentration | hit rate 68% among 1,400 | AID 488859, 2010 | inhibition, % at 10 µM | shares compounds with UBC13 polyUb; in the data active = inhibition above about 45%
The depositor's hits bear a star; i = inactive; . = no result given. Shown are actives, neighbours in structure and some others; about 1.3% of the full set was active somewhere.

SMILES	PREPL inh	UBC13 polyUb	RAD54 inh	RAD52 inh	MIN6 prolif	DNA FID counter	Casp3 counter	UBC13 conf
CC1(C)CC(=O)C2=C(C1)NC1=C(C(=O)c3ccccc31)C2c1ccc(Cl)cc1 (stereo not given)	39.4	50.2*	.	.	-6.2	-5.9	-3.9	56.2*
O=C(C[C@@H]1CC[C@H](NS(=O)(=O)c2ccccc2F)[C@H](CO)O1)NCCCN1CCOCC1	.	.	-4.0	-15.7	.	.	.	.
CNC(C)C#Cc1ccc2c(=O)c3c(OC)cccc3oc2c1 (stereo not given)	2.4	16.4	.	.	-2.2	-10.1	.	.
CNC(=S)N/N=C/c1cn(CCOc2cccc(OC)c2)c2ccccc12	40.3	6.0	.	.	-4.3	-9.4	.	.
CO[C@@H]1CN(C)C(=O)c2ccc(NC(=O)c3nc4ccccc4s3)cc2OC[C@H](C)N(Cc2cccnc2)C[C@@H]1C	.	.	7.4	.	.	.	.	.
CC[N+](C)(C)CC/C=C1/c2ccccc2Sc2ccc(Cl)cc21	0.3	15.4	5.7	-10.8	-0.7	15.3	.	.
CCCCOc1ccc(C(=O)NNC(=O)c2cnccn2)cc1OC	0.4	64.3*	8.6	-1.6	-2.4	.	-2.7	23.7
COC(=O)C1(Cc2ccccc2)NC(c2ccc(F)cc2)C2C(=O)N(C)C(=O)C21 (stereo not given)	14.5	2.1	-11.3	.	0.8	-14.4	.	.
CCOc1ccc(C(C(=O)NCC2CCCO2)N(C(=O)c2snc(C(N)=O)c2N)c2ccccc2F)cc1 (stereo not given)	-9.1	47.8*	-6.4	4.1	-1.1	-43.1	-0.1	48.1*
Cc1nn(CC(=O)NCCCN2CCC(Cc3ccccc3)CC2)c(=O)c2cc(-c3ccccc3)nn12	13.9	92.9*	-5.6	-8.5	-7.7	6.9	1.7	111.9*
COc1ccc(Nc2c3c(nc4ccccc24)CCCC3)cc1OC	33.7	-15.5	.	13.9	-5.1	0.4	.	.
COC(=O)c1sccc1NC(=O)c1cc2c(s1)CCCC2	3.0	45.9*	-13.1	.	-5.7	-1.1	57.9*	20.1
O=c1c2cc(NC(=S)NCCCN3CCC(Cc4ccccc4)CC3)ccc2nc2n1CCCCC2	14.4	50.6*	7.1	6.6	-6.8	19.6	3.9	85.4*
O=C(CCCN1C(=O)/C(=C/c2ccccc2Cl)SC1=S)NNC(=O)c1ccc(Cl)cc1	-14.8	57.8*	.	-139.6	-0.8	-11.1	-1.0	83.2*
FC(F)(F)c1cc(CCN2CCNC[C@@H]2Cc2ccccc2)cc(C(F)(F)F)c1	-61.3	64.4*	5.6	42.6	-8.5	.	0.4	50.9*
Cc1ccc2nc(/N=C(\N)NC(=O)NC3CCCCC3)nc(C)c2c1	0.7	49.3*	8.6	-8.3	-6.2	6.4	0.8	68.2*
NC1=NC[C@H](Cc2ccccc2)N1CCCCC1CCCCC1	-2.3	85.7*	26.0	-81.9	-8.6	.	-1.5	80.5*
CCC(C(=O)NCC1CCCO1)N(C(=O)c1snc(C(N)=O)c1N)c1ccc(Cl)cc1 (stereo not given)	4.3	15.8	-4.6	1.2	-1.4	-29.0	.	.
Cc1ccc(S(=O)(=O)N2CCC(CN3C(=O)c4cccc5cccc(c45)C3=O)CC2)cc1	7.3	24.5	-0.1	.	-1.2	-13.5	.	.
CC(C)CC#Cc1ccc2c(c1)O[C@H](CN(C)S(C)(=O)=O)[C@@H](C)CN([C@@H](C)CO)S2(=O)=O	.	.	-3.3	10.0	.	.	.	.
COc1ccccc1NC(=O)c1ccccc1Nc1ccccc1	1.7	3.4	-0.4	-15.2	-3.7	-6.6	.	.
Cc1ccc(C(C(=O)NCC2CCCO2)N(C(=O)c2snc(C(N)=O)c2N)c2ccccc2F)o1 (stereo not given)	-1.3	47.2*	2.9	-10.1	0.3	-39.9	-0.1	30.2
CNC(=O)C[C@H]1CC[C@H]2[C@H](COc3ccc(NC(=O)NCc4ccccc4)cc3C(=O)N2C)O1	.	.	-6.3	.	.	.	.	.
N#Cc1ccsc1NC(=O)C1CCN(C(=O)c2ccc(Cl)cc2)CC1	1.6	47.5*	.	-10.8	-2.1	.	-2.2	78.7*
COCCCNC(=O)c1ccc2c(=O)n(Cc3ccc(Cl)cc3)c(=S)[nH]c2c1	-4.7	21.8	-10.0	-8.6	-2.2	-13.4	.	.
SMILES	PREPL inh	UBC13 polyUb	RAD54 inh	RAD52 inh	MIN6 prolif	DNA FID counter	Casp3 counter	UBC13 conf
O=S(=O)(Nc1ccc(F)cc1)N1CCCCCC1	-10.4	6.3	-0.7	.	-1.1	-3.8	.	.
Cc1ncc(CO)c(/C=N/NC(=S)Nc2ccc(Cl)c(Cl)c2)c1O	25.1	50.7*	.	-3.2	-5.0	3.5	-1.5	28.4
CC(=O)NC(c1ccco1)c1cc(Cl)c2ccccc2c1O (stereo not given)	-2.1	47.1*	-8.0	-6.4	-5.7	.	-1.9	36.8
CC(=O)N1[C@H](CO)[C@H]2c3ccccc3N(S(=O)(=O)c3ccc(F)cc3)C[C@H]21	.	.	-3.3	.	.	.	.	.
Cc1ccc(C(=O)NNC(=O)c2nn(-c3ccc(F)cc3)ccc2=O)cc1	-0.6	77.4*	6.9	-3.7	-2.2	-2.7	-6.1	96.3*
COc1ccc(N2CCN(Cc3nc4ccccc4c(=O)[nH]3)CC2)cc1	11.9	11.8	5.9	.	-2.9	-7.5	.	.
Cc1ccc(-c2oc3ncnc(N)c3c2-c2ccc(C)cc2)cc1	10.6	88.3*	4.1	.	-1.4	-3.3	-1.5	82.2*
COc1cc2c3nnc(-c4ccc(F)cc4)c-3cn(Cc3ccc(F)cc3)c2cc1OC	-15.2	65.4*	-17.7	i	-6.5	15.2	-4.1	41.0
Cc1ccc(C(C(=O)NCC2CCCO2)N(C(=O)c2snc(C(N)=O)c2N)c2ccc(C)c(C)c2)o1 (stereo not given)	-5.5	64.6*	.	-7.6	-0.6	-42.4	-0.4	70.1*
COC(=O)c1ccccc1-c1ccc(/C=N/NC(=O)c2cc3ccccc3o2)o1	14.6	-6.9	-5.2	.	0.0	-44.9	.	.

Bioassay records from PubChem BioAssay.
